Experimental data taken from PubChem BioAssay (NCI).
About 83,000 compounds went through this panel and 20% of them were active in at least one assay; those are over-represented in the sample as a whole.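 Method: cells in 96-well plates; compound added at one concentration; 48 h incubation; percent growth measured; values under 10 scored active.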 Values without a mark were called inactive. Calls of active or inactive are those of the source.

Columns and labels:
Test in all cases: NCI-60 one-dose screen, 48 h (100 = growth as untreated, 0 = no growth, -100 = all killed)
Conditions in all cases: 10 µM unless noted
[1] = test system: EKVX NSCLC
[2] = test system: SN12C renal
[3] = test system: UO-31 renal
[4] = test system: TK-10 renal
[5] = test system: ACHN renal
[6] = test system: CAKI-1 renal
[7] = test system: A498 renal
[8] = test system: CCRF-CEM leukemia
[9] = test system: MOLT-4 leukemia

SMILES	growth [1]	growth [2]	growth [3]	growth [4]	growth [5]	growth [6]	growth [7]	growth [8]	growth [9]
COc1cc(Nc2ncc3c(n2)-c2ccc(Cl)cc2C(c2c(F)cccc2OC)=NC3)ccc1C(=O)O	89.9%	72.6%	51.7%	63.9%	64.4%	68.2%	63.2%	47.2%	52.8%
CCN1CCN(Cc2ccc(Cc3ncc(F)c(-c4cc(F)c5nc(C)n(C(C)C)c5c4)n3)nc2)CC1	59.6%	48.9%	11.8%	35.1%	27.3%	24%	34.5%	22.3%	13.4%
CCCCCC(=O)OCc1ccc(Cl)c(Cl)c1	116%	111%	90.5%	104%	107%	103%	92.6%	109%	98.7%
O=C(Cn1ccnc1)Nc1ccc(-c2nc3ccccc3s2)cc1	61.4%	84.6%	60.4%	81.8%	90.3%	66.2%	57.5%	69.1%	68.1%
O=C(COc1ccc(/C=C2\Cc3ccc(Cl)cc3C2=O)cc1)Nc1nccs1	110%	95.7%	28.7%	138%	92.7%	90.1%	127%	59.5%	51.7%
COC(=O)[C@H](Cc1ccccc1)NC(=O)[C@@H](OC)[C@@H]1Cc2cc3cc(OC4CC(OC5CC(O)C(O)C(C)O5)C(O)C(C)O4)c(C)c(O)c3c(O)c2C(=O)[C@H]1OC1CC(OC2CC(OC3CC(C)(O)C(O)C(C)O3)C(O)C(C)O2)C(O)C(C)O1 (some centres not stated)	-2.04% (active)	4.42% (active)	-7.79% (active)	6.76% (active)	-8.69% (active)	15.3%	-40.3% (active)	4.07% (active)	-5.77% (active)
Cc1cccc(C)c1N1C(c2ccccc2)=NNC12C=CC(=O)c1c(O)cccc12 (configuration not stated)	91.3%	72.5%	48.4%	111%	88.6%	101%	109%	95.9%	76.9%
O=C(NC1CCNCC1)c1[nH]ncc1NC(=O)c1c(Cl)cccc1Cl	52.5%	12.7%	70.6%	25.8%	66.5%	45.4%	-25.3% (active)	11.2%	5.67% (active)
COc1c(OCCCN2CCOCC2)ccc2c3n(c(=NC(=O)c4cnc(N)nc4)nc12)CCN3	13.2%	16.3%	-13.8% (active)	-21% (active)	8.09% (active)	0.422% (active)	-60.7% (active)	17.7%	6.38% (active)
COc1ccc(/C(C)=C(\c2ccc(Cl)cc2)c2ccc(OCCN3CCCCCC3)cc2)cc1	56.7%	55.3%	46%	73.8%	67.3%	66.6%	78.4%	43.9%	40.2%
CN(C[C@@H]1COCCO1)S(=O)(=O)Nc1ccc2ccc3ncc(-c4cnn(C)c4)cc3c(=O)c2c1	52.9%	38.9%	8.44% (active)	37.2%	22.2%	7.99% (active)	-19% (active)	34.9%	21.1%
COc1cc2c(Oc3ccc(NC(=O)C4(C(=O)Nc5ccc(F)cc5)CC4)cc3F)ccnc2cc1OCCCN1CCOCC1	25.9%	14.5%	-74.4% (active)	-5.46% (active)	-4.14% (active)	-69% (active)	-92.4% (active)	-3.58% (active)	-9.06% (active)
Cn1cnc2c(F)c(Nc3ccc(Br)cc3F)c(C(=O)NOCCO)cc21	54%	56.2%	48.8%	50.5%	57.6%	45.9%	-28.4% (active)	73.8%	72.9%
Cc1cnc(NC(=O)Nc2cc(Br)c(C)cc2OC[C@@H]2CNCCO2)cn1	25.9%	39.5%	-12.3% (active)	28.8%	3.08% (active)	1.9% (active)	18.1%	4.56% (active)	2.6% (active)
C[C@@]1(C(=O)Nc2ccc(F)nc2)CCCN1c1nc(Nc2cc(C3CC3)[nH]n2)c2cccn2n1	46.2%	34.6%	2.07% (active)	35.9%	25.7%	-17.7% (active)	-41.7% (active)	44%	30.3%
Cn1cnc(-c2cc3nccc(Oc4ccc(NC(=S)NC(=O)Cc5ccccc5)cc4F)c3s2)c1	109%	54.1%	72.2%	85.1%	80.4%	80.8%	62.9%	58.6%	69.4%
CNC(=O)c1ccccc1Nc1nc(Nc2ccc3c(c2OC)CCC[C@H](N2CCN(CCO)CC2)C3)ncc1Cl	11.8%	7.63% (active)	6.91% (active)	26.2%	5.75% (active)	-26.6% (active)	-64.3% (active)	7.29% (active)	-23.5% (active)
COc1ccc(Cc2cc(-c3ccccc3C)n[nH]c2=O)cc1	108%	92.3%	76.8%	116%	104%	109%	87.2%	-41.2% (active)	96.9%
CNC(=O)c1cc(Oc2cccc3nc(Nc4ccc(Cl)c(F)c4)ccc23)ccn1	71.1%	63.2%	81.6%	54.1%	38.5%	87.9%	83.8%	91.3%	69.2%
CN(C)CCn1c(=O)c2c3cc4c(cc3n(CCN(C)C)c2c2ccc(Cl)cc21)OCO4	74%	31.7%	57.8%	103%	26.3%	42.4%	67.1%	14.4%	3.05% (active)
CNC(=O)c1c(C)oc2cc(Oc3ncnc4cc(OC)c(OC)cc34)ccc12	113%	107%	66%	98.9%	104%	82.2%	19.5%	86.2%	85.6%
FC(F)(F)c1ccc(CNc2ccc(Cc3c[nH]c4ncc(Cl)cc34)cn2)cn1	30.3%	52.2%	10.7%	18.3%	31.6%	25.2%	18.3%	23.4%	7.19% (active)
O=C(c1c(F)ccc(NS(=O)(=O)N2CC[C@@H](F)C2)c1F)c1c[nH]c2ncc(-c3cnc(C4CC4)nc3)cc12	58.5%	48%	25.9%	41.7%	34.5%	16.7%	62.7%	47.6%	16.3%
COCCOc1cnc2ccn([C@H](C)c3nnc4c(F)cc(-c5cnn(C)c5)cn34)c(=O)c2c1	96%	86.3%	60%	105%	80.3%	65.2%	35.9%	70.6%	78.7%
CCOc1cc2ncc(C#N)c(Nc3ccc(OCc4ccccn4)c(Cl)c3)c2cc1NC(=O)/C=C/CN(C)C	20.7%	-62.8% (active)	-85% (active)	5.99% (active)	-56% (active)	5.2% (active)	34.7%	3.88% (active)	19.9%
Cn1c(=O)c(F)c(Nc2ccc(I)cc2F)c2c(=O)n(C[C@@H](O)CO)cnc21	46.6%	40.1%	22.8%	41.2%	50.7%	41.7%	-30.7% (active)	66.8%	73.7%
CCN1CCN(Cc2ccc(NC(=O)Nc3nc(-c4cc(OC)c(OC)c(OC)c4)cs3)cc2C(F)(F)F)CC1	26.8%	28.9%	53.2%	62.4%	20.8%	55.2%	51.6%	0.288% (active)	-18.9% (active)
Cc1cc(C(=O)Nc2cc(Oc3ccc4nc(NC(=O)C5CC5)cn4n3)ccc2C)n(C)n1	58.8%	37.8%	14.4%	27.4%	37.3%	23.8%	-39.2% (active)	29.9%	32.6%
